Compound activity from PubChem BioAssay.
p53ts 32C kill = qHTS Screen for Compounds that Selectively Target Cancer Cells with p53 Mutations: Cytotoxicity of p53ts Cells at the Permissive Temperature. Potency, µM (top dose mostly 46.1 µM), usual class: cytotoxic. H1299-p53A138V at 32C, ATP luminescence viability, 24 h. AID 924, 2007. actives 0.93% (n = 130,000); note: nearly all actives have a fitted effect of over 55% in size
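Viability by ATPlite luminescence after 24 h compound treatment (up to 46 uM) at the permissive 32C. Cells are H1299 carrying p53 A138V. Scale runs from DMSO basal to 100 uM tamoxifen as full kill; AC50 from Hill fits.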
HPGD inh = qHTS Assay for Inhibitors of HPGD (15-Hydroxyprostaglandin Dehydrogenase). 15-hydroxyprostaglandin dehydrogenase [NAD(+)] (Homo sapiens), P15428. purified HPGD, NADH fluorescence kinetic, PGE2 substrate. Potency, µM, hits mostly inhibitors. actives 4.3% (n = 150,000). AID 894, 2007; active = well fitted inhibition curve with a large enough effect, not every such curve was filed as active; inconclusive = small, poorly fitted or top-dose-only effect, or another doubt; inactive = no such curve, though single readings can be large or run the other way
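NADH formation kinetics: reaction with 30 uM PGE2 and 1 mM NAD+ (final), 20 nM enzyme, Tris-HCl pH 8 with Tween 20, after 15 min compound preincubation at room temperature. Fluorescence change, last versus first of five reads.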
12-hLO inh = qHTS Assay for Inhibitors of 12-hLO (12-human lipoxygenase); purified 12-hLO, xylenol orange hydroperoxide absorbance; Potency, µM (doses to about 57.1 µM), most hits filed as inhibitors; actives 0.12% (n = 150,000); note: nearly all actives have a fitted effect of over 55% in size
Target sequence (P18054 whole entry, looked up): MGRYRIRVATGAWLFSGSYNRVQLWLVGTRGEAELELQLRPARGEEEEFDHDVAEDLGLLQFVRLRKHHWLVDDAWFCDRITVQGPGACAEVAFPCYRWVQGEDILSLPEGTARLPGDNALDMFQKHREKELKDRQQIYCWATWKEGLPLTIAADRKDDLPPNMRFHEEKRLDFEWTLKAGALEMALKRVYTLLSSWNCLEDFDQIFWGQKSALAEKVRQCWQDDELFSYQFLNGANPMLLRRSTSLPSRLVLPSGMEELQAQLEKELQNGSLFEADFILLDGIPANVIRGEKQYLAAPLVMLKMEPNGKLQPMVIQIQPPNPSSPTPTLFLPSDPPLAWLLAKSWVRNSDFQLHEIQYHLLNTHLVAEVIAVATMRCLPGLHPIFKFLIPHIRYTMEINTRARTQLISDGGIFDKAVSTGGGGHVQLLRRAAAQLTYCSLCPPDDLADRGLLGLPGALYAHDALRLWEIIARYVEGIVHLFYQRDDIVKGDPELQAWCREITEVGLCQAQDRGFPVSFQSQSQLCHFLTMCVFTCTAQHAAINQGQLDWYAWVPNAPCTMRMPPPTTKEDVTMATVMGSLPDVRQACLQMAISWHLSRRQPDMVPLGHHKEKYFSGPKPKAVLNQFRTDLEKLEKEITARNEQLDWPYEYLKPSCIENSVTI
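Hydroperoxide formation by human 12-lipoxygenase from 40 uM arachidonic acid was followed colorimetrically via ferric-xylenol orange complex, using the 573/405 nm absorbance ratio. Enzyme concentration was 150 nM, with 30 min reaction at room temperature.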
p53ts 39C kill = qHTS Screen for Compounds that Selectively Target Cancer Cells with p53 Mutations: Cytotoxicity of p53ts Cells at the Nonpermissive Temperature; H1299-p53A138V viability at 39C, ATP luminescence, 24 h; Potency, µM (doses to about 46.1 µM), most hits filed as cytotoxic; actives 1.5% (n = 130,000); AID 902, 2007; note: nearly all actives have a fitted effect of over 55% in size
A number is an active result; [ ] = another dose, or the depositor's remark. Rows were chosen to be rich in hits. Some 4.4% of all compounds tested hit in one or more screens of this group. Unless noted, calls come from the whole dose curve; as a rule, active = well fitted curve in the direction sought with a large enough effect; inconclusive = small, poorly fitted or top-dose-only effect, or another doubt; inactive = no such curve, though single readings can be large; an effect the other way counts as inactive or inconclusive.

What do the screens show for `O=C(Nc1sc2c(c1C(=O)O)CCCC2)c1cccs1`?
p53ts 32C kill: inactive; HPGD inh: 25µM; 12-hLO inh: inactive; p53ts 39C kill: inactive

What do the screens show for `S=C(NCc1cccs1)Nc1ccccc1`?
HPGD inh: 12.6µM; 12-hLO inh: inactive

What do the screens show for `O=C(Nc1cccc(F)c1)N1CC2(CCN(C(=O)c3cc(C(F)(F)F)cc(C(F)(F)F)c3)CC2)C1`?
p53ts 32C kill: inactive; HPGD inh: inactive; 12-hLO inh: inactive; p53ts 39C kill: inactive

How did CC[C@H](C)[C@@H]1O[C@]2(CC[C@@H]1C)C[C@H]1C[C@H](CC=C(C)[C@@H](O[C@H]3C[C@H](OC)[C@H](O[C@H]4C[C@H](OC)[C@H](O)[C@H](C)O4)[C@H](C)O3)[C@@H](C)C=CC=C3CO[C@@H]4[C@@H](O)C(C)=C[C@H](C(=O)O1)[C@@]34O)O2 do in these assays?
p53ts 32C kill: 10µM; 12-hLO inh: inactive; p53ts 39C kill: 5µM

How did COc1ccc(CCN2CCC(CNC(=O)c3cnn(-c4ccccc4)c3C3CCN(C(=O)OC(C)(C)C)CC3)CC2)cc1 do in these assays?
p53ts 32C kill: inactive; p53ts 39C kill: 13µM

How did COc1cccc(C(=O)Nc2cccc(-c3nnc(-c4ccco4)o3)c2)c1 do in these assays?
HPGD inh: 20µM; 12-hLO inh: inactive

How did Cc1ccc(N/C=C/C(=O)c2ccc(C)cc2)cc1 do in these assays?
HPGD inh: inactive; 12-hLO inh: 2µM

How did Cc1cccc(NC(=O)CSc2nc3ccc(N4C(=O)c5ccccc5C4=O)cc3s2)c1C do in these assays?
HPGD inh: inactive; 12-hLO inh: inactive

How did CCC(Sc1nnc2c3ccccc3n(C)c2n1)C(=O)Nc1nnc(C(C)C)s1 (stereo unspecified) do in these assays?
p53ts 32C kill: inactive; p53ts 39C kill: inactive

What do the screens show for `CN(C)S(=O)(=O)Nc1ccc(Oc2ccccc2)cc1`?
p53ts 32C kill: inactive; HPGD inh: 13µM; 12-hLO inh: inactive; p53ts 39C kill: inactive

Results for Cc1cc(C)n(-c2ccc(Cl)c(C(=O)Nc3ccc(-c4nnc5n4CCCCC5)cc3)n2)n1 ?
p53ts 32C kill: inactive; HPGD inh: 1.8µM; 12-hLO inh: inactive; p53ts 39C kill: inactive

What do the screens show for `CCn1c(=O)cc(C(=O)OC)sc1=Nc1ccc(F)c(F)c1`?
p53ts 32C kill: 20µM; HPGD inh: inactive; 12-hLO inh: inactive; p53ts 39C kill: inactive

What do the screens show for `CC(C)c1ccc(NC(=O)c2ccc3oc(=O)c(S(=O)(=O)c4ccc(F)cc4)cc3c2)cc1`?
p53ts 32C kill: 10µM; p53ts 39C kill: 2.5µM

What do the screens show for `CCOC(=O)c1c(NC(=O)c2cc(-c3cccc(OC)c3)on2)sc2c1CCCC2`?
p53ts 32C kill: inactive; p53ts 39C kill: inactive

Results for Fc1ccc(NC(=S)NCc2cccs2)cc1 ?
HPGD inh: 17.8µM; 12-hLO inh: inactive

What do the screens show for `CCCCN(C)C(=O)c1sc2ncn(CC)c(=O)c2c1C`?
p53ts 32C kill: inactive; HPGD inh: 15.8µM; 12-hLO inh: inactive; p53ts 39C kill: inactive

Results for CC1(C)Cc2nc3sc4c(SCC(=O)NCc5ccco5)ncnc4c3cc2CO1 ?
p53ts 32C kill: inconclusive; HPGD inh: 14µM; 12-hLO inh: inactive; p53ts 39C kill: inconclusive

What do the screens show for `Cc1ccc(C(=O)c2cn(CC(=O)Nc3ccc4c(c3)OCCO4)c3nc(C)ccc3c2=O)cc1`?
p53ts 32C kill: inactive; p53ts 39C kill: inactive

How did Cc1cccc(Cc2c(C)nc3nc(SCc4ccccc4C)nn3c2C)c1 do in these assays?
p53ts 32C kill: inactive; p53ts 39C kill: inactive

Results for CCN(CC)S(=O)(=O)c1cc([N+](=O)[O-])ccc1N=Nc1c(O)[nH]c2ccccc12 ?
HPGD inh: inactive; 12-hLO inh: inactive

What do the screens show for `CC(C)CC(=O)NCC(c1ccc2c(c1)OCO2)N1CCN(c2ccccc2F)CC1` (stereo unspecified)?
p53ts 32C kill: inactive; p53ts 39C kill: inactive

How did Cc1cc(N)n2ncc(-c3ccccc3)c2n1 do in these assays?
p53ts 32C kill: inconclusive; HPGD inh: inconclusive; 12-hLO inh: inactive; p53ts 39C kill: 10µM

How did Cc1ccc(/C=C2/NC(=O)N(Cc3ccccc3)C2=O)o1 do in these assays?
HPGD inh: 25µM; 12-hLO inh: inactive

Results for N/C(=N\OC(=O)c1ccc(Cl)cc1)c1ccc(Cl)cc1 ?
p53ts 32C kill: inactive; HPGD inh: inactive; 12-hLO inh: inactive; p53ts 39C kill: inactive

What do the screens show for `Cc1ccc2oc(-c3ccc(Cl)c(NC(=O)c4ccc(-c5ccccc5[N+](=O)[O-])o4)c3)nc2c1`?
p53ts 32C kill: inactive; p53ts 39C kill: inactive

How did Cc1cccc(Cn2c(=O)n(CCC(=O)NCc3ccc4c(c3)OCO4)c(=O)c3sccc32)c1 do in these assays?
p53ts 32C kill: inactive; p53ts 39C kill: inactive

How did CCC(C)(C)NC(=O)c1ccc2c(c1)S(=O)(=O)c1ccccc1C2=O do in these assays?
HPGD inh: 25.1µM; 12-hLO inh: inactive

What do the screens show for `Oc1cc(Cc2ccccc2)cnc1CN1CCCCC1`?
p53ts 32C kill: inactive; HPGD inh: 25µM; 12-hLO inh: inactive; p53ts 39C kill: inactive

How did CC(=O)c1ccc(NC(=O)c2cnc(N3CCCC3)nc2C)cc1 do in these assays?
p53ts 32C kill: inactive; p53ts 39C kill: inactive

What do the screens show for `Clc1ccc2c(c1)C1OCCC1C(c1ccco1)N2` (stereo unspecified)?
p53ts 32C kill: 7.9µM; HPGD inh: inconclusive; 12-hLO inh: inactive; p53ts 39C kill: 10µM

How did C=CCc1ccccc1OCc1nc2ccccc2n1CC do in these assays?
p53ts 32C kill: inactive; p53ts 39C kill: inactive

How did CCOc1ccc(NC(=O)Cn2c(=O)n(-c3ccccc3)c(=O)c3c4c(sc32)CCCC4)cc1 do in these assays?
p53ts 32C kill: inactive; p53ts 39C kill: inactive

What do the screens show for `NC(=NCCC[C@H](N)C(=O)O)NO`?
p53ts 32C kill: inactive; HPGD inh: inactive; 12-hLO inh: inactive; p53ts 39C kill: inactive

Results for COc1ccc(-c2nc3c(c(SCc4ccc(Br)cc4)n2)Cc2c(CO)cnc(C)c2O3)cc1 ?
p53ts 32C kill: inactive; p53ts 39C kill: inactive

Results for CCOCCCNC(=O)c1cc(=O)[nH]c2ccc(S(=O)(=O)N3CCCC3)cc12 ?
p53ts 32C kill: inactive; p53ts 39C kill: inactive

Results for S=c1[nH]nc(Cc2ccccc2)n1-c1cccc2ccccc12 ?
HPGD inh: 16µM; 12-hLO inh: inactive

Results for COc1ccc(-c2n[nH]c(C)c2-c2ccc(Cl)cc2)c(O)c1OC ?
p53ts 32C kill: 12.6µM; HPGD inh: inactive; 12-hLO inh: inactive; p53ts 39C kill: inconclusive

What do the screens show for `O=C(N/N=C1/C[C@@H](O)[C@@H](O)[C@@H]2[C@@H]3C(=O)N(C4CCCCC4)C(=O)[C@H]3CC[C@@H]12)OCc1ccccc1`?
p53ts 32C kill: inactive[9.22 µM]; p53ts 39C kill: inactive[9.22 µM]

What do the screens show for `CCOc1ccc(NC(=O)CCCn2c(C)c3cnn(-c4ccccc4)c(=O)c3c2C)cc1`?
p53ts 32C kill: inactive; p53ts 39C kill: inactive

What do the screens show for `COc1ccccc1C(=O)OCc1cc(=O)n2c(C)csc2n1`?
p53ts 32C kill: inconclusive; p53ts 39C kill: 0.13µM

Results for Cc1cccc(Cc2c(C)nc3nc(SCC(=O)NCc4ccco4)nn3c2C)c1 ?
p53ts 32C kill: inactive; HPGD inh: 16µM; 12-hLO inh: inactive; p53ts 39C kill: inactive
